About 83,000 compounds went through this panel and 20% of them were active in at least one assay; those are over-represented in the sample as a whole.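 The endpoint reported here, percent growth, reads 100 for growth as untreated, 0 for no net growth and -100 for all cells dead.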 Active and inactive are the calls of the source. How the source made its calls: active means growth percent below 10; inactive means the rest.
Key:
Experiment in all cases: NCI-60 one-dose screen, 48 h (100 = growth as untreated, 0 = no growth, -100 = all killed)
Conditions in all cases: 10 µM unless noted
[1] = test system: DU-145 prostate
[2] = test system: K-562 leukemia
[3] = test system: MALME-3M melanoma
[4] = test system: MDA-MB-231 breast
[5] = test system: RXF 393 renal
[6] = test system: SF-268 CNS
[7] = test system: SF-295 CNS
[8] = test system: SF-539 CNS
[9] = test system: UACC-257 melanoma
[10] = test system: M14 melanoma

Measured: growth

Nc1nc2ccccc2c2c(=O)c3cc(Cl)ccc3sc12
inactive: [1] 14.6% | [2] 96.1% | [3] 108% | [4] 84.7% | [5] 108% | [6] 13% | [7] 96.2% | [8] 95.5% | [9] 99.1% | [10] 105%

COc1c2c(cc3c1C(=O)N[C@@H]1[C@@H](O)[C@@H](O)[C@H](O)C[C@@H]31)OCCO2
inactive: [1] 107% | [2] 95.6% | [3] 106% | [4] 109% | [5] 102% | [6] 97.9% | [7] 99.6% | [8] 106% | [9] 98.8% | [10] 105%

COc1ccc(C=Nc2c(C(=O)Nc3cccc(Cl)c3C)sc3nc(C)c(C(=O)/C=C/c4ccc(OC)cc4)cc23)cc1
inactive: [1] 14.7% | [2] 17.1% | [3] 44.4% | [6] 29.9% | [7] 18.5% | [9] 55.6%
active: [4] 2.5% | [5] -44.4% | [8] -30.6% | [10] -3.16%

Cc1c2ncccc2nc2[nH]c3ccc(OCCN(C)C)cc3c12
inactive: [1] 22.2% | [2] 17% | [3] 29.3% | [4] 30.3% | [5] 35.3% | [6] 30.8% | [7] 32% | [8] 38.5% | [9] 46.1% | [10] 19.4%

O=C(NCCNC(c1ccccc1)C(NCCNC(=O)c1ccccc1)c1ccccc1)c1ccccc1 (stereo not given)
inactive: [1] 19.8% | [2] 81.6% | [3] 101% | [4] 98% | [5] 72.9% | [6] 99.7% | [7] 81.8% | [8] 103% | [9] 96.9% | [10] 86.3%

O=C1C(Cl)=C(Nc2ccccc2)C(=O)c2ccccc21
inactive: [1] 87.3% | [7] 90% | [8] 44.9%
active: [2] -14.8% | [3] -79.5% | [4] -67.5% | [5] -89.3% | [6] -45.7% | [9] -79% | [10] -69.4%

Cc1cccc(-c2nc(C(C)C)sc2-c2ccnc(NCCCNS(=O)(=O)c3ccc(Cl)cc3)c2)c1
inactive: [1] 78.2% | [2] 30.5% | [3] 99.9% | [4] 76.5% | [5] 103% | [6] 67.4% | [7] 80.7% | [8] 84.2% | [9] 113% | [10] 82.2%

Clc1cccc(C2Cc3cnccc3-c3[nH]c4ccncc4c32)c1 (stereo not given)
inactive: [1] 69.6% | [2] 23.6% | [3] 52.2% | [4] 44.8% | [5] 69.1% | [6] 57.7% | [7] 28.6% | [8] 65.5% | [9] 29.9% | [10] 58.4%

COC(=O)c1c2c(c(C)[n+]([O-])c1C)C(=O)C(NCc1ccccc1)=CC2=O
inactive: [1] 42.4% | [2] 24.4% | [4] 10.6% | [6] 28.3% | [7] 43.5%
active: [3] -77.8% | [5] 3% | [8] 8.86% | [9] -22% | [10] 9.18%

Cc1ccc(NC(=O)c2sc3nc(C)c(C(O)c4ccccc4)cc3c2N)cc1 (stereo not given)
active: [2] 6.23% | [7] 4.89% | [8] -4.25%
inactive: [1] 23.9% | [3] 49.1% | [4] 15.9% | [5] 39.3% | [6] 49.5% | [9] 60.2% | [10] 16.3%

Fc1cccc(CNc2c3ccccc3nc3ccccc23)c1
inactive: [1] 41.7% | [2] 15.7% | [3] 50.5% | [4] 30.6% | [5] 32.8% | [6] 62.1% | [7] 25.2% | [8] 26.9% | [9] 58.1% | [10] 38.8%

CCN(CCNc1ccc(C)c2sc3cc(Cl)ccc3c(=O)c12)CC(C)(C)O
inactive: [1] 86.8% | [2] 29.7% | [3] 67.5% | [4] 32% | [6] 79.8% | [7] 88% | [8] 65.8%
active: [5] -18.5% | [9] -8.78% | [10] -65.9%

c1ccc(Cn2cc3c(c2-c2ccccc2)CCc2cnoc2-3)cc1
inactive: [1] 88.3% | [2] 16.2% | [3] 45.8% | [4] 87.2% | [5] 80.6% | [6] 76.6% | [7] 60.4% | [8] 71.9% | [9] 92.4% | [10] 44.1%

CCCCC#Cc1c(I)n(C2OC(CO[Si](C)(C)C(C)(C)C)C3OC(C)(C)OC32)c(=O)n(C(=O)c2ccccc2)c1=O (stereo not given)
active: [2] 6.35% | [3] 1.91% | [5] -56.8% | [8] 3.54%
inactive: [1] 74.7% | [4] 10.1% | [6] 36.8% | [7] 74% | [9] 77.6% | [10] 78.6%

COc1ccc(/C=C/C(c2cc(OC)c(OC)c(OC)c2)n2cncn2)cc1O (stereo not given)
inactive: [1] 21% | [3] 54.4% | [4] 45.5% | [6] 54.1% | [9] 55.6%
active: [2] 8.05% | [5] -16.9% | [7] 1.43% | [8] -4.58% | [10] -12.3%

CC(=O)c1c(Nc2cccc(F)c2)[nH]c2c(Cl)cc(Cl)c(Cl)c2c1=O
inactive: [1] 25.2% | [6] 19.2%
active: [2] 7.81% | [3] -18.6% | [4] -3.57% | [5] 4.14% | [7] -28.4% | [8] 4.02% | [9] -14.2% | [10] 6.55%

O=C(Nc1cc(Cl)cc(Cl)c1)Oc1c(Cl)c(Cl)c(Cl)c(Cl)c1Cl
inactive: [1] 83.7% | [2] 41.4% | [3] 80.6% | [4] 77.8% | [5] 79.7% | [6] 77.3% | [7] 59.8% | [8] 76.8% | [9] 83.7% | [10] 87.3%

COc1ccc(/C=C(/C(=O)N2CCNCC2)c2cc(OC)c(OC)c(OC)c2)cc1O
active: [5] 7.47% | [8] 6.82%
inactive: [1] 27% | [2] 22% | [3] 46.6% | [4] 58.2% | [6] 49.5% | [7] 66.3% | [9] 27% | [10] 38%

COc1cc(/C=C/C(=O)N2CCN(C(=O)c3cc(OC)c(OC)c(OC)c3)CC2)ccc1OCCCOc1cc2c(cc1OC)C(=O)N1CCC[C@H]1C=N2
active: [1] 8.43% | [2] 1.04% | [3] -58.6% | [4] 9.01% | [5] -55.4% | [6] 2.8% | [7] -33.4% | [8] -32.3% | [9] -11.7% | [10] -80.2%

Cc1cc2oc(/C=C/c3ccccc3)cc(=O)c2c(C)c1Cl
inactive: [1] 103% | [2] 118% | [3] 94% | [4] 107% | [5] 98% | [6] 102% | [7] 96.2% | [8] 98.9% | [9] 97% | [10] 108%

C=C(C)[C@@H]1CC[C@]2(CO)CC[C@]3(C)[C@H](CC[C@@H]4[C@@](C)(CCCN)[C@H](C(=C)C)CC[C@]43C)[C@@H]12
active: [1] -44.8% | [2] -5.14% | [3] -94.7% | [4] -96.3% | [5] -85.3% | [6] -41.9% | [7] -75.5% | [8] -97.1% | [9] -78.9% | [10] -74.9%

c1cc(OCCN2CCCC2)ccc1CNc1ccc2nc(CCC3CCCCC3)[nH]c2c1
inactive: [1] 65.2% | [4] 11.2% | [5] 42.2% | [6] 58.3%
active: [2] -11.7% | [3] -83.7% | [7] -30% | [8] -72.4% | [9] -77.8% | [10] -86.9%

O=C(c1ccc(Br)cc1)C(Br)C(c1ccc(Cl)cc1)C(c1ccccc1)[N+](=O)[O-] (stereo not given)
inactive: [1] 97.5% | [2] 106% | [3] 86.2% | [4] 85.4% | [5] 77.2% | [6] 90.2% | [7] 95.1% | [8] 96% | [9] 102% | [10] 92.8%

CCOC(=O)c1[nH]cc2c1CCc1sc(Nc3ccccn3)nc1-2
inactive: [1] 74.4% | [2] 59.5% | [3] 108% | [4] 82.3% | [5] 86.2% | [6] 89.4% | [7] 86.5% | [8] 101% | [9] 73.8% | [10] 86.3%

Cc1cc(NCCCNc2ccnc3cc(Cl)ccc23)nc(Nc2ccc(C(=O)N3CCCCC3)cc2)n1
active: [2] 0.0536% | [3] -90.5% | [4] -38.7% | [5] -63.9% | [7] -34% | [8] -75.1% | [9] -72.9% | [10] -68.3%
inactive: [1] 36.6% | [6] 10.2%

— PubChem BioAssay (NCI)
